Drawing on PubChem BioAssay (NCATS), this text covers Potency and Z-AUC for 29 compounds.

Structures are written as SMILES. Values joined by “and” are separate entries in the source; they are usually repeats but may differ in a detail not shown here. Identical values can stand only once. Active and inactive are the calls of the source. The call rests on the fitted dose curve.

The nature of the assay: qHTS drug screen for cell cycle checkpoint inhibitors in PARPi-resistant BRCA-mutant ovarian cancer cell lines. (AID 1963452). The following applies: PEO1/OlaR viability, CellTiter-Glo luminescence, 96 h; for Z-AUC: stronger effect = lower value. In short, it runs like this: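 PEO1, PEO4 and PEO1/OlaR ovarian cancer cells, 600 per well, exposed 96 h at 37C to a dilution series. Viability read by CellTiter-Glo luminescence, normalized to DMSO and empty wells; activity summarized as Z-AUC.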
For orientation: In qHTS, concentration-response curves come from the screen itself.

[1] abbreviates: measured here: PEO1 parental Z-AUC.
Potency means the concentration at half of the fitted maximal effect.

With `Cc1[nH]c2ccccc2c1CCNCc1ccc(/C=C/C(=O)NO)cc1`, the Potency was 77.6 nM (active). Also, the Z-AUC under setting [1] was -1.48. The Z-AUC (measured here: PEO4 Z-AUC) is -1.35.
Consider `C[C@@H](Nc1ncnc2[nH]c(-c3ccc(O)cc3)cc12)c1ccccc1`, for which the Z-AUC is 0.00552 (inactive). In addition, the Z-AUC under setting [1] was found to be 0.314. Moreover, the Z-AUC (measured here: PEO4 Z-AUC) stood at 0.296.
The corresponding values for `Cc1[nH]c(/C=C2\C(=O)Nc3ccc(S(=O)(=O)N(C)c4cccc(Cl)c4)cc32)c(C)c1C(=O)N1CCN(C)CC1` are 1.27 (inactive), 1.2 and 1.26.
The matching figures for `COCC(=O)NC/C=C/c1ccc2ncnc(Nc3ccc(Oc4ccc(C)nc4)c(C)c3)c2c1`: -0.178 (inactive), -0.29 and -0.0701.
As to `C=CC(=O)Nc1cccc(Nc2nc(Nc3ccc(OCCOC)cc3)ncc2F)c1`, the Z-AUC is -0.82 (inactive). Also, the Z-AUC under setting [1] is -1.21. In addition, under “measured here: PEO4 Z-AUC”, the Z-AUC was -1.08.
The corresponding values for `CC(=O)N1CCN(CCOc2ccc(C3CCN(C4=Nn5c(nnc5C(F)(F)F)CC4)CC3)cc2)CC1` are -0.519 (inactive), -0.781 and -0.776.
Regarding `CC(C)NC(=O)N1CC[C@H](N=C2Nc3cc(F)ccc3N(CC(F)F)c3ccc(Cl)cc32)C1`, the Z-AUC was -0.974 (inactive). For the same compound, the Z-AUC under setting [1] is -0.755. The Z-AUC (measured here: PEO4 Z-AUC) was -0.602.
Take `Cn1cc(-c2ccc(F)c(C(F)(F)F)c2)nc1C1CCN(c2ncnc3[nH]ncc23)CC1`: the Z-AUC is -0.225 (inactive). Further, the Z-AUC under setting [1] is -0.264. Where the note is “measured here: PEO4 Z-AUC”, the Z-AUC was -0.487.
For `Cc1cnc(-c2ccccc2C(C)C)nc1NCc1ccc(-n2ccnn2)cc1`, the Z-AUC was 1.08 (inactive). Moreover, the Z-AUC under setting [1] was determined as 1.04. In addition, where the note is “measured here: PEO4 Z-AUC”, the Z-AUC was 1.31.
For the compound `O=C(c1c(F)ccc(NS(=O)(=O)N2CC[C@@H](F)C2)c1F)c1c[nH]c2ncc(-c3cnc(C4CC4)nc3)cc12`, the Z-AUC was -0.0874 (inactive). In addition, the Z-AUC under setting [1] came out at 0.401. Besides, the Z-AUC (measured here: PEO4 Z-AUC) was found to be 0.486.
The corresponding values for `Cn1cc(-c2ccc(S(=O)(=O)n3ccc(/C=C/C(=O)Nc4ccccc4N)c3)cc2)cn1` are 0.896 (inactive), 1.17 and 0.999.
The matching figures for `CN1CCN(c2ccc(OC(F)(F)F)c(Nc3ncc4c(n3)-c3c(c(C(N)=O)nn3CCO)CC4)c2)CC1`: -0.858 (inactive), -1.94 and -1.88.
The corresponding values for `O=C(Nc1cccnc1)c1cc(-c2ccnc(F)c2)ccc1OCc1ccccc1` are -0.389 (inactive), -0.74 and -0.497.
Consider `CS(=O)(=O)Nc1cc2occ(NC=O)c(=O)c2cc1Oc1ccccc1`, for which the Z-AUC is 0.738 (inactive). Besides, the Z-AUC under setting [1] turned out to be 0.631. Moreover, the Z-AUC (measured here: PEO4 Z-AUC) amounted to 0.731.
Take `O=C(Cc1cccc(OC(F)(F)F)c1)Nc1ccc(CCCCc2nnc(NC(=O)Cc3ccccn3)s2)nn1`: the Z-AUC is -1.13 (inactive). The Z-AUC under setting [1] was -1.01. Where the note is “measured here: PEO4 Z-AUC”, the Z-AUC was -1.03.
The matching figures for `COc1ccc(-c2cnc3c(-c4cccc5ncccc45)cnn3c2)cc1`: -0.651 (inactive), -0.725 and -0.465.
The matching figures for `COc1ccc(CNc2nc(N(CCO)CCO)nc3c2ncn3C(C)C)cc1`: -0.772 (inactive), -0.866 and -0.51.
The matching figures for `Cc1cc(-c2cc(OC(=O)c3ccccc3)ccc2Cl)cc2nnc(Nc3ccc(OCCN4CCCC4)cc3)nc12`: -0.528 (inactive), 0.132 and -1.13.
For `Cc1cccc(CC(=O)N2CCc3c2ccc(-c2cn(C)c4ncnc(N)c24)c3F)n1`, the Z-AUC was -0.652 (inactive). The Z-AUC under setting [1] was -1.04. The Z-AUC (measured here: PEO4 Z-AUC) was -0.572.
The matching figures for `C[C@H](CN(C)C)Oc1nc(Nc2cc3cccc(Cl)c3cn2)cnc1C#N`: -0.234 (inactive), 0.15 and -0.249.
For `Cc1[nH]c(/C=C2\C(=O)Nc3ccc(F)cc32)c(C)c1C(=O)NCCN1CCCC1`, the Z-AUC was 0.66 (inactive). In addition, the Z-AUC under setting [1] was 0.734. Where the note is “measured here: PEO4 Z-AUC”, the Z-AUC stood at 0.596.
Consider `CC[C@@H](C)Nc1cc(C(=O)NC2CC3CC[C@@H](C2)N3c2ccc(C(=O)C3CC3)cn2)c(C)cc1C(N)=O` (some centres not stated), for which the Potency is 219 nM (active). In addition, the Z-AUC under setting [1] is -1.88. Also, the Z-AUC (measured here: PEO4 Z-AUC) is -1.25.
With `Cc1c[nH]c2ncnc(N3CCC(CN)(C(=O)Nc4cccc(OC(=O)N(C)C)c4)CC3)c12`, the Z-AUC was -0.731 (inactive) and 0.531 (inactive). The Z-AUC under setting [1] is -0.27 and -0.244. Besides, the Z-AUC (measured here: PEO4 Z-AUC) is -0.694 and 1.07.
Turning to `C=CC(=O)Nc1ccc2ncnc(Nc3cccc(Br)c3)c2c1`, the Z-AUC was -0.896 (inactive). For the same compound, the Z-AUC under setting [1] is -1.05. The Z-AUC (measured here: PEO4 Z-AUC) was -0.968.
In the case of `COCCNCc1ccc(-c2cc3nccc(Oc4ccc(NC(=O)C5(C(=O)Nc6ccc(F)cc6)CC5)cc4F)c3s2)nc1`, the Z-AUC was -0.956 (inactive). For the same compound, under setting [1], the Z-AUC was -0.642. Further, the Z-AUC (measured here: PEO4 Z-AUC) is -0.561.
As to `Fc1ccc(-c2nc(-c3ccccc3F)[nH]c2-c2ccncc2)cc1`, the Z-AUC was 0.595 (inactive). Further, the Z-AUC under setting [1] was -0.0932. The Z-AUC (measured here: PEO4 Z-AUC) came to 0.278.
The corresponding values for `NCC1CCN(c2nccc(-c3ccc4ccccc4c3)n2)CC1` are -1.15 (inactive), 0.563 and -0.738.
The matching figures for `C[C@@H]1COCCN1c1cc(=O)n2c(n1)N(Cc1cncc(Cl)c1)[C@H](C(F)(F)F)CC2`: -0.103 (inactive), -0.0406 and -0.0495.
As for `Cn1cc(-c2ccc3c(c2)CCN3C(=O)Cc2cccc(C(F)(F)F)c2)c2c(N)ncnc21`, the Z-AUC was -1.17 (inactive). In addition, under setting [1], the Z-AUC was -0.267. For the same compound, the Z-AUC (measured here: PEO4 Z-AUC) is -1.2.
